About 83,000 compounds went through this panel and 20% of them were active in at least one assay; those are over-represented in the sample as a whole.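 Single-concentration screen, 48 h exposure, 96-well plates. Endpoint: percent growth. Below 10 = active.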 Values without a mark were called inactive. The source made the active and inactive calls.

The test system of the first assay is 786-0 renal. The assay is described as follows: NCI-60 one-dose screen, 48 h (100 = growth as untreated, 0 = no growth, -100 = all killed). The conditions noted are these: 10 µM unless noted.
Take `CC(O)CN(CC(C)O)N(CC(C)O)CC(C)O` (stereo not drawn): the growth is 99.5%.

Take `O=C(Nc1ccc(-n2cc(-c3ccncc3)c(-c3ccc(Cl)c(O)c3)n2)cc1)c1cc(C(F)(F)F)cc(C(F)(F)F)c1`: the growth is 38.4%.

Regarding `COc1cc(-c2nn(-c3ccc(NC(=O)c4cc(Cl)cc(Cl)c4)cc3)cc2-c2ccncc2)ccc1Cl`, the growth was 16.7%.

For `CCCCCCC(C)N(CC(C)(C)O)C(=O)c1ccc([N+](=O)[O-])cc1` (stereo not drawn), the growth was 94.5%.

For `COc1cc(-c2nn(-c3ccc(NC(=O)c4ccc(Cl)c(Cl)c4)cc3)cc2-c2ccncc2)ccc1Cl`, the growth is -34.5% (active).

`COC(=O)[C@@H]1[C@H](O)[C@H](C)[C@H](O)[C@H](C)/C=C\C=C(C)C(=O)Nc2c(C)c(OC(C)=O)c3c(c2O)C(=O)C(C)=C2OCOC(=C23)C(C)=C[C@@](C)(O)[C@H](O)[C@@H](C)[C@H]1OC(C)=O`: the growth is 111%.

With `C/C(=C\c1ccc2ccccc2c1)[N+](=O)[O-]`, the growth was -62.9% (active).

As for `Cc1cc2cn3c4ccc(O)cc4[nH]c(=O)c3c2cc1C`, the growth is 19.1%.

Consider `COc1ccc(C(=O)N2N=C(c3ccc(Br)cc3)CC2c2cn(-c3ccccc3)nc2-c2ccccc2)cc1` (stereo not drawn), for which the growth is 74%.

In the case of `O=CN/N=C/c1ccc(Cl)c([N+](=O)[O-])c1`, the growth was 31.6%.

`O=C1CCNC1`: the growth was 96.1%.

On to `O=c1[nH]c2cc(O)ccc2n2cc3c(F)cccc3c12`, for which the growth is 28.7%.

On to `O=C(CCC(=O)N(CCO)CCO)N(CCO)CCO`, for which the growth was 96.4%.

Regarding `O=C(CCl)NC1c2ccccc2Oc2ccccc21`, the growth is 77.2%.

For `CC(=O)N1CCN(CCNC(=O)n2cc(-c3ccncc3)c(-c3cc(O)cc(Cl)c3)n2)CC1`, the growth is 67.8%.

In the case of `CC(C)OCC1CO1` (stereo not drawn), the growth was 113%.

As to `Oc1ccc(Br)cc1/C=N/NC(=S)NC12CC3CC(CC(C3)C1)C2`, the growth is 54.8%.

`CC(=O)N1CCN(CCNC(=O)n2cc(-c3ccncc3)c(-c3ccc(O)c(Cl)c3)n2)CC1`: the growth was 113%.

Turning to `CCOC(=O)/C(C#N)=C(/CC)OCC`, the growth is 103%.

For the molecule `O=C1Nc2c(c(=O)n(-c3ccccc3)c3ccccc23)C(c2ccc(Cl)cc2)N1` (stereo not drawn), the growth was 60.8%.

With `N=C(c1ccccc1)N(Cc1ccccc1)Cc1ccccc1`, the growth was 86.5%.

In the case of `COc1cccc(NC(=O)NCCNc2nccc(-c3c(-c4ccc(F)cc4)nc4sccn34)n2)c1`, the growth is 63%.

With `Cc1ccc(NC(=O)CCl)cc1Cl`, the growth is 117%.

A further assay has as its system COLO 205 colon. The description is as above. To be noted: 10 µM unless noted.
Regarding `COc1ccc(-c2nnc(SCC(=O)Nc3ccc(C(=O)/C=C/c4cc(OC)c(OC)c(OC)c4)cc3)n2-c2ccccc2)cc1OC`, the growth was 30.3% [100 µM].

Take `COc1ccc2cn3c4ccc(O)cc4[nH]c(=O)c3c2c1`: the growth was -7.26% (active).

As to `COc1ccc(/C=N/c2cc(C(C)(C)C)nn2-c2ccccc2)cc1`, the growth was 105%.

On to `CCCCCCCCCCC1OC(C)CC(C)O1` (stereo not drawn), for which the growth was 105%.

As to `S=C(N/N=C/c1cc(Cl)cc(Cl)c1)NC12CC3CC(CC(C3)C1)C2`, the growth was 68.8%.

For the molecule `CCOC1=C(Cl)C(=O)C(OCC)=C(Cl)C1=O`, the growth was 104%.

With `COC(=O)/C=C1/CCCCC1(C)C(=O)OC` (stereo not drawn), the growth was 120%.

For the molecule `CCCCCCCCCCC(C[N+](C)(C)C/C=C/c1ccccc1)C(O)c1ccccc1` (stereo not drawn), the growth was -89.2% (active).

Take `C=CC1CN2CCC1CC2C(O)c1ccnc2ccc(OC)cc12` (stereo not drawn): the growth was 106%.

Consider `CC(=O)c1ccc2c(c1)c1ccccc1n2C`, for which the growth is 99.8%.

In the case of `CC(=O)Nc1nc(C)c(C(=O)NNS(=O)(=O)c2ccccc2)s1`, the growth is 119%.

For the molecule `Cc1cc2cn3c4ccc(O)cc4nc(N)c3c2cc1C`, the growth was -56.4% (active).

In the case of `COc1cc(-c2nn(-c3ccc(NC(=O)Nc4ccc(Cl)c(Cl)c4)cc3)cc2-c2ccncc2)ccc1Cl`, the growth was 20.1%.

Take `CCOC(=O)c1sc(NS(=O)(=O)c2ccccc2)nc1C`: the growth was 120%.

`Clc1ccc(I)c2ccccc12`: the growth was 110%.

For `N#Cc1c2cccnc2c2nnc3cc(Cl)c(Cl)cc3n12`, the growth was 85.8%.

Consider `COc1ccc(C(=O)NCCNc2nccc(-c3c(-c4ccc(F)cc4)nc4sccn34)n2)cc1`, for which the growth is 47%.

For `CC(O)CN(CC(C)O)N(CC(C)O)CC(C)O` (stereo not drawn), the growth was 109%.

For the molecule `O=C(Nc1ccc(-n2cc(-c3ccncc3)c(-c3ccc(Cl)c(O)c3)n2)cc1)c1cc(C(F)(F)F)cc(C(F)(F)F)c1`, the growth was 70.1%.

As to `COc1cc(-c2nn(-c3ccc(NC(=O)c4cc(Cl)cc(Cl)c4)cc3)cc2-c2ccncc2)ccc1Cl`, the growth is 101%.

Consider `CCCCCCC(C)N(CC(C)(C)O)C(=O)c1ccc([N+](=O)[O-])cc1` (stereo not drawn), for which the growth is 99.6%.

`COc1cc(-c2nn(-c3ccc(NC(=O)c4ccc(Cl)c(Cl)c4)cc3)cc2-c2ccncc2)ccc1Cl`: the growth is 52.6%.

As for `COC(=O)[C@@H]1[C@H](O)[C@H](C)[C@H](O)[C@H](C)/C=C\C=C(C)C(=O)Nc2c(C)c(OC(C)=O)c3c(c2O)C(=O)C(C)=C2OCOC(=C23)C(C)=C[C@@](C)(O)[C@H](O)[C@@H](C)[C@H]1OC(C)=O`, the growth is 116%.

Take `C/C(=C\c1ccc2ccccc2c1)[N+](=O)[O-]`: the growth is -26.9% (active).

With `Cc1cc2cn3c4ccc(O)cc4[nH]c(=O)c3c2cc1C`, the growth is -63.3% (active).

Turning to `COc1ccc(C(=O)N2N=C(c3ccc(Br)cc3)CC2c2cn(-c3ccccc3)nc2-c2ccccc2)cc1` (stereo not drawn), the growth was 26.2%.

On to `O=CN/N=C/c1ccc(Cl)c([N+](=O)[O-])c1`, for which the growth was 26%.

On to `O=C1CCNC1`, for which the growth is 112%.

In the case of `O=c1[nH]c2cc(O)ccc2n2cc3c(F)cccc3c12`, the growth is 66.2%.

`O=C(CCC(=O)N(CCO)CCO)N(CCO)CCO`: the growth is 98.4%.

As to `O=C(CCl)NC1c2ccccc2Oc2ccccc21`, the growth was 103%.

Consider `CC(=O)N1CCN(CCNC(=O)n2cc(-c3ccncc3)c(-c3cc(O)cc(Cl)c3)n2)CC1`, for which the growth is 86.8%.

In the case of `CC(C)OCC1CO1` (stereo not drawn), the growth was 104%.

In the case of `Oc1ccc(Br)cc1/C=N/NC(=S)NC12CC3CC(CC(C3)C1)C2`, the growth was 68%.

For `CC(=O)N1CCN(CCNC(=O)n2cc(-c3ccncc3)c(-c3ccc(O)c(Cl)c3)n2)CC1`, the growth is 119%.

Take `CCOC(=O)/C(C#N)=C(/CC)OCC`: the growth was 113%.

On to `O=C1Nc2c(c(=O)n(-c3ccccc3)c3ccccc23)C(c2ccc(Cl)cc2)N1` (stereo not drawn), for which the growth was 107%.

Take `N=C(c1ccccc1)N(Cc1ccccc1)Cc1ccccc1`: the growth was 88.2%.

For the molecule `COc1cccc(NC(=O)NCCNc2nccc(-c3c(-c4ccc(F)cc4)nc4sccn34)n2)c1`, the growth is 69.3%.

For the molecule `Cc1ccc(NC(=O)CCl)cc1Cl`, the growth was 122%.

For the origin of these results see PubChem BioAssay (NCI).
